Hits are enriched below; roughly 9.5% of the tested compounds scored in any of these assays.
NS1 function inh = inhibitors of influenza NS1 protein function | Potency, µM (doses to about 46.1 µM), inactives show at the highest dose activity, positive = more growth | 0.4% of 270,000 active; further: actives are rising curves; nearly all actives have a fitted effect of over 50% in size
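Growth recovery, yeast-based: influenza A NS1 expressed in S. cerevisiae causes slow growth, and suppressors are detected by OD600. The parent strain without NS1 is used as positive control.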
Pf growth 96h = P. falciparum growth inhibition at 96 hour, primary screen for plastid delayed-death inhibitors; P. falciparum luciferase reporter growth, 96 h; Potency, µM (titrated, usually from 28.7 µM), for inactives: at the highest dose activity change, negative = inhibition, most hits filed as inhibitors; 6.9% of 320,000 active; AID 504834; active means well fitted inhibition curve with a large enough effect; inconclusive means small, poorly fitted or top-dose-only effect, or another doubt; inactive means no such curve, though single readings can be large or run the other way; further: on the % scale 0 is the no-effect control and ±100 the full control effect
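Erythrocytes infected with luciferase-expressing P. falciparum were dispensed at 2% hematocrit and 0.05% parasitemia (final), then incubated with compounds 96 hours at 37 C in 5% CO2. Luminescence after detection reagent addition reported growth.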
Pf growth 48h = P. falciparum growth inhibition at 48 hours (one generation) | P. falciparum luciferase growth in erythrocytes, 48 h | Potency, µM (doses to about 28.7 µM), without a hit: at the highest dose activity change, negative = inhibition, hits mostly inhibitors | 5.9% of 310,000 active | AID 504832; active means well fitted inhibition curve with a large enough effect; inconclusive means small, poorly fitted or top-dose-only effect, or another doubt; inactive means no such curve, though single readings can be large or run the other way; further: on the % scale 0 is the no-effect control and ±100 the full control effect
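First compound was added to culture medium, then infected red cells at 0.1% parasitemia and 2% hematocrit (final). After incubation at 37 C under 5% CO2, luciferase detection reagent was dispensed and light output recorded.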
RE007 growth inh = less growth of the S. pombe RE007 Vpr strain | S. pombe RE007 Vpr strain, BacTiter-Glo ATP luminescence, 24 h | AID 651644 | Potency, µM (titrated, usually from 92.2 µM), without a hit: at the top dose activity change, negative = less growth, actives largely listed as inhibitors | 0.21% of 360,000 active; active means well fitted falling curve with a large enough effect; inconclusive means small, poorly fitted or top-dose-only effect; inactive means no such curve, though single readings can be large or run the other way; further: on the % scale 0 is the no-effect control and ±100 the full control effect; nearly all actives have a fitted effect of over 50% in size
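Fission yeast RE007 carrying one integrated HIV-1 vpr copy, seeded at OD 0.01 in PMG+AL medium with 23 nL pinned compound. Grown 24 h at 30 degrees; viability read by BacTiter-Glo luminescence after 5 min.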
SARS PLP yeast = inhibitors of SARS-CoV papain-like protease in yeast | Potency, µM (top dose mostly 32.9 µM), for inactives: at the top dose activity, positive = growth rescue, usual class: activators | S. cerevisiae expressing SARS-CoV PLpro, growth rescue | 0.19% of 330,000 active; further: 0% is about no effect; nearly all actives have a fitted effect of over 55% in size
The depositor's hits bear a star; [ ] = another dose, or the depositor's remark. Unless noted, the call rests on the fitted dose curve. Potency means the concentration at half of the fitted maximal effect.

For COC(=O)C1=C(C(=O)OC)[C@@H]2N(C)c3ccc(OC)cc3[C@@]23C[C@@H](C(=O)OC)N(S(=O)(=O)c2ccc(OC)cc2)C3=N1 the results were NS1 function inh -34.1%, Pf growth 96h inconclusive, Pf growth 48h 9.28µM*, RE007 growth inh -18.4% and SARS PLP yeast 0.6%.
For Cc1[nH]n(C(N)=S)c(=O)c1N=Nc1cccc(C(F)(F)F)c1 the results were NS1 function inh -2.1%, Pf growth 96h inconclusive, Pf growth 48h 1.31µM*, RE007 growth inh 3.0% and SARS PLP yeast 0.0%.
`Cc1ccc(C(=O)N2CCN(Cc3ccc4c(c3)OCO4)CC2)cc1S(=O)(=O)N1CCOCC1` gave NS1 function inh 6.0%, Pf growth 96h 10.4µM*, Pf growth 48h inconclusive, RE007 growth inh -5.2% and SARS PLP yeast 0.3%.
Screening CCOC(=O)/C=C(\C)Sc1cc(O)c2ccccc2c1O returned NS1 function inh -80.0%, Pf growth 96h 1.65µM*, Pf growth 48h 1.47µM*, RE007 growth inh 63.1µM* and SARS PLP yeast -7.2%.
For CN1C(=O)C(C)(C)c2cc(S(=O)(=O)N3CCC(C(=O)NCc4ccc(Cl)cc4)CC3)ccc21 the results were NS1 function inh -5.0%, Pf growth 96h inconclusive, Pf growth 48h inconclusive, RE007 growth inh -11.7% and SARS PLP yeast -5.7%.
For CN(C(=O)Nc1ccccc1)C1CCCCC1 the results were NS1 function inh 0.3%, Pf growth 96h 40.1%, Pf growth 48h 34.8%, RE007 growth inh -11.7% and SARS PLP yeast 0.2%.
Screening N=c1c(C(=O)NCCc2ccccc2)cc2c(=O)n3ccccc3nc2n1CC1CCCO1 (stereo unspecified) returned NS1 function inh -5.4%, Pf growth 96h inconclusive, Pf growth 48h 2.08µM*, RE007 growth inh -4.4% and SARS PLP yeast 2.1%.
For CCCN(CCC)CCNc1c(NC2CCN(C(=O)OCC)CC2)c(=O)c1=O the results were NS1 function inh -2.4%, Pf growth 96h inconclusive, RE007 growth inh -3.7% and SARS PLP yeast -7.9%.
CCN(C(=O)Cn1c(=O)n(-c2cc(OC)c(OC)c(OC)c2)c(=O)c2ccccc21)c1cccc(C)c1 was read as Pf growth 96h -27.9%, Pf growth 48h -19.7%, RE007 growth inh 5.2% and SARS PLP yeast -6.4%.
`CN1CCN(c2cc3c(cc2F)c(=O)c(C(=O)O)cn3-c2ccc(F)cc2)CC1` gave Pf growth 96h 6.75µM* and Pf growth 48h inconclusive.
`COc1cc2c(C(=O)Nc3ccccc3F)cn(C)c(=O)c2cc1OC` gave NS1 function inh -1.9%, Pf growth 96h 8.28µM*, Pf growth 48h -17.2%[0.00184 µM], RE007 growth inh 2.8% and SARS PLP yeast -1.2%.
`CN(c1ccc(OC(=O)CN2C(=O)NC3(CCCC3)C2=O)cc1)S(=O)(=O)c1ccccc1` gave Pf growth 96h 23.6%, Pf growth 48h 17.5%, RE007 growth inh 1.7% and SARS PLP yeast 1.1%.
`COc1ccccc1C(NC(C)=O)c1cc(Cl)c2cccnc2c1O` (stereo unspecified) gave NS1 function inh 1.3%, Pf growth 96h 9.7%, Pf growth 48h 14.4%[0.00184 µM], RE007 growth inh 7.2% and SARS PLP yeast 3.3%.
Screening COc1cc(OC)c(C2CC(=O)N3CN(c4ccccc4C)CSC3=C2C#N)cc1OC (stereo unspecified) returned NS1 function inh 3.98µM*, Pf growth 96h 3.8%, Pf growth 48h inconclusive and SARS PLP yeast 4.4%.
`O=C(OCN1C(=O)c2ccccc2C1=O)c1cccc(OC(F)F)c1` gave NS1 function inh 8.4%, Pf growth 96h 9.2%, Pf growth 48h 12.5%, RE007 growth inh 4.7% and SARS PLP yeast 3.0%.
`CCN1CCN(C(=O)c2ccc(CS(=O)(=O)Cc3ccccc3Cl)o2)CC1` gave RE007 growth inh -10.0%.
CC12CCC(=O)N1C(C(=O)Nc1ccc(S(=O)(=O)N3CCCCC3)cc1)CS2 (stereo unspecified) was read as Pf growth 96h 0.2%, Pf growth 48h inconclusive, RE007 growth inh 9.5% and SARS PLP yeast 5.2%.
For COc1cccc(-n2c(SCC(=O)Nc3cc(C)on3)nc3c([nH]c4ccccc43)c2=O)c1 the results were NS1 function inh inconclusive, Pf growth 96h inconclusive, Pf growth 48h inconclusive, RE007 growth inh -12.0% and SARS PLP yeast -6.0%.
Screening O=C(Nc1sccc1C(=O)N1CCOCC1)c1cccnc1 returned NS1 function inh 4.6%, Pf growth 96h 3.29µM*, Pf growth 48h 36.4%, RE007 growth inh 16.7% and SARS PLP yeast 16.5%.
CCOC(=O)C1CCN(CC(=O)Nc2cc(S(=O)(=O)N3CCCCC3)ccc2Cl)CC1 was read as Pf growth 96h inconclusive, Pf growth 48h 11.7µM*, RE007 growth inh -1.1% and SARS PLP yeast 0.9%.
Cc1ccc(NC(=O)Cn2c(O)c(N=NC(=O)c3ccncc3)c3ccccc32)cc1 was read as NS1 function inh 4.9%, Pf growth 96h 5.2%, Pf growth 48h 29.1%, RE007 growth inh -13.9% and SARS PLP yeast -1.1%.
For O=C1c2ccccc2C(=O)C1c1ccc(Br)cc1 the results were NS1 function inh 5.1%, Pf growth 96h 15.1µM*, Pf growth 48h inconclusive, RE007 growth inh 2.1% and SARS PLP yeast -7.4%.
CCOc1ccc(S(=O)(=O)NCc2ccc(OC)cc2)c2cccnc12 was read as NS1 function inh -1.4%, Pf growth 96h -6.1%, Pf growth 48h 9.0%, RE007 growth inh -7.5% and SARS PLP yeast -4.5%.
For CCOc1c(C(=O)CC)cc2c(C)cc(=O)oc2c1C the results were NS1 function inh 0.8%, Pf growth 96h inconclusive, Pf growth 48h 11.7µM*, RE007 growth inh -27.2% and SARS PLP yeast 3.5%.
Screening N#Cc1ccccc1S(=O)(=O)N1CCN(C(=O)CCNS(=O)(=O)c2ccc(Cl)cc2)CC1 returned RE007 growth inh -7.5%.
For NC(N)=NC(N)=Nc1ccc(S(N)(=O)=O)cc1 the results were NS1 function inh -2.8%.
For COc1ccc(C(=O)CC(C(=O)O)c2ccc(OC)c(OC)c2)cc1OC (stereo unspecified) the results were RE007 growth inh -10.2%.
`O=C1CSc2cc(Cl)ccc2N1` gave RE007 growth inh -14.1%.
CC(C)(C)c1ccc(C(=O)N2CCCN(C(=O)c3ccc(C(C)(C)C)cc3)CC2)cc1 was read as NS1 function inh -2.3%, Pf growth 96h 157.5%, Pf growth 48h 31.1%, RE007 growth inh 1.6% and SARS PLP yeast -12.7%.
CC1C(c2ccccc2)N(C)C(c2ccccc2)C(C)C1(O)C#Cc1ccccc1 (stereo unspecified) was read as NS1 function inh -35.5%, Pf growth 96h -15.2%, Pf growth 48h 9.28µM*, RE007 growth inh -21.2% and SARS PLP yeast -105.6%.
Screening CO/N=C(\C(=O)N[C@@H]1C(=O)N2C(C(=O)[O-])=C(C[N+]3(C)CCCC3)CS[C@@H]12)c1csc(N)n1 returned Pf growth 96h -3.7% and Pf growth 48h -2.6%.

Screens (PubChem BioAssay)
